# Assay outcomes (PubChem BioAssay)
# p53 reactivator = re-activators of mutant p53; H1299 p53-A138V BP100-luciferase reporter, luminescence, 24 h; 320,000 tested, 0.063% active; AID 504706; Potency, µM (series often up to 92.2 µM), for the others: at the top dose activity change, positive = activation, usual class: activators; further: % of control where 0% means no effect; nearly all actives have a fitted effect of over 45% in size
#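 H1299 (p53-null), stable ts p53-A138V + BP100-Luc; 1000 cells/well, Opti-MEM/10% FBS; cpd 4 pt, 1:5; 24 h, 37 deg C, 5% CO2; detection reagent 10 min RT; luminescence.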
# ELG1 genotoxic = inducers of genotoxicity in HEK293T ELG1-luciferase cells; HEK293T ELG1-luciferase reporter, luminescence, 16 h; Potency, µM (top dose mostly 46 µM), for the others: at the top dose activity change, positive = activation, most hits filed as activators; 330,000 tested, 1.3% active; further: % of control where 0% means no effect; nearly all actives have a fitted effect of over 60% in size
#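 DMSO vehicle served as control against compound-treated ELG1-luciferase HEK293T cells; exposure lasted 16 hr at 37 °C and 5% CO2, followed by ONE-Glo luminescence detection after 30 min.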
# FLuc modulator = inhibits or activates purified firefly luciferase, miR-21 counter-screen; P08659; purified FLuc, Km substrates, luminescence inhibition; Potency, µM (doses to about 57.5 µM), inactives show at the highest dose activity change, negative = inhibition, most hits filed as inhibitors; 360,000 tested, 6.9% active; AID 588342;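 further: plate controls were vehicle for no effect and reference inhibitor for full effect; nearly all actives have a fitted effect of over 55% in size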
# Target sequence (P08659 whole entry, looked up): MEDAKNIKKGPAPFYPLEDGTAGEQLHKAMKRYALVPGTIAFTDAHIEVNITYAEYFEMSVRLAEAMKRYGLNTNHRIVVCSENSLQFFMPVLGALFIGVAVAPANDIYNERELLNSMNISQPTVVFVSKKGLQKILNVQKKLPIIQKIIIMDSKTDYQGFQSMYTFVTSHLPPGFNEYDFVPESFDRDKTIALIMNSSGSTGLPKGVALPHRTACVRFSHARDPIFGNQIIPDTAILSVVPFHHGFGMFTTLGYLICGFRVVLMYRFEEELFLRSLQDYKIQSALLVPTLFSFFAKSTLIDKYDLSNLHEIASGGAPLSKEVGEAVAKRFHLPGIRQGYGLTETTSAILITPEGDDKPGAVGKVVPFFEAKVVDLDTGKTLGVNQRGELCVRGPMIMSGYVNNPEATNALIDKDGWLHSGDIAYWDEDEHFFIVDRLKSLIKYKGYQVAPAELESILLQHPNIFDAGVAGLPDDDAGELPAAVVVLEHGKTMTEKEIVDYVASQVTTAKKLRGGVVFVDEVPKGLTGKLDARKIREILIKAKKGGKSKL
#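 Purified P. pyralis luciferase, 10 nM final, with Km-level 10 uM D-luciferin and 10 uM ATP in 50 mM Tris acetate pH 7.5, 10 mM Mg acetate, 0.01% Tween-20, 0.05% BSA; 6-point qHTS titration about 60 µM downward; luminescence read.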
# Rab9 promoter act = activates the Rab9 promoter; Potency, µM (series often up to 9.22 µM), inactives show at the highest dose activation, negative = inhibition, most hits filed as activators; Huh7 Rab9 promoter-luciferase reporter, luminescence, 24 h; 320,000 tested, 2.8% active; AID 485297; further: % of control where 0% means no effect; nearly all actives have a fitted effect of over 60% in size
#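 Quantitative HTS format; Huh7 Rab9-luciferase reporter cells (1500/well) receive compound 2 h post-plating, incubate 24 h at 37 °C, then get luciferase reagent for 10 min before luminescence reading.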
# SMN2 splice enh = SMN2 splice variant enhancement; AID 1458; 210,000 tested, 2.8% active; HEK293 SMN2-luciferase splicing reporter, luminescence, 30-36 h; Potency, µM (highest dose often 46.1 µM), for the others: top-dose activity change, positive = activation, most hits filed as activators; further: % of control where 0% means no effect; nearly all actives have a fitted effect of over 55% in size
#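 HEK293 cells carry an SMN2 minigene-luciferase reporter in which exon 7 inclusion puts luciferase in frame. Cells were seeded at 2000 cells/well, attached for 10-12 hours, then exposed to compounds for 30-36 hours at 37C before ONE-Glo luminescence.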
# NPC1 promoter act = activates the NPC1 promoter | Huh7 NPC1 promoter luciferase reporter, 24 h | 320,000 tested, 2.4% active | Potency, µM (doses to about 9.22 µM), without a hit: top-dose activation, usual class: activators; further: % of control where 0% means no effect; nearly all actives have a fitted effect of over 60% in size
#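 In 1536-well qHTS, Huh7 cells harboring an NPC1 promoter–luciferase construct received compound for 24 h; activation was quantified by luminescence following luciferase reagent addition.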
# The depositor's hits bear a star; u = inconclusive; x = not tested or not shown; [ ] = another dose, or the depositor's remark. Sampled rows, rich in hits. Any-hit rate of the full collection: about 7.4%. The call rests on the fitted dose curve; in most records, active means well fitted curve in the direction sought with a large enough effect; inconclusive means small, poorly fitted or top-dose-only effect, or another doubt; inactive means no such curve, though single readings can be large; an effect the other way counts as inactive or inconclusive. Potency means the concentration at half of the fitted maximal effect.
SMILES,p53 reactivator,ELG1 genotoxic,FLuc modulator,Rab9 promoter act,SMN2 splice enh,NPC1 promoter act
c1ccc(-c2nnc3ccc(N4CCCC4)nn23)cc1,-1.6%,-22.7%,1.5%,-0.6%,-1.9%,-1.5%
COc1cccc(/C=N/NC(=O)c2cnn(-c3ccccc3)c2N)c1,7.1%,-2.4%,12µM*,u,x,u
COc1cc(/C=C(\C#N)c2nc3ccccc3n2C)cc(OC)c1OC,x,x,19µM*,x,-11.2%,x
O=C(CSc1nnc(NC(=O)c2ccc(F)cc2)s1)NCc1ccco1,16.2%,u,1.9µM*,3.55µM*,x,1.58µM*
CC(C)(C)c1ccc(OCC(=O)N2CCN(c3ncccn3)CC2)cc1,-12.4%,-1.3%,u,9.5%,x,3.9%
CCOC(=O)c1c(N)sc2c(OC)c(Br)ccc12,x,x,19µM*,x,-10.1%,x
CC(=O)c1ccc(NC(=O)c2nc(-c3ccccc3)n(-c3ccc(C)cc3)n2)cc1,x,x,15.1µM*,x,x,x
CCCc1cc(C(=O)Nc2cc(OC)ccc2OC)cs1,20.6%,6.7%,19µM*,0.8%,x,-4.8%
O=C(N/N=C/c1cccc(OC(=O)c2ccco2)c1)c1ccc(F)cc1,u,u,3.79µM*,-3.7%,7.0%,0.4%
Brc1ccc(-c2nnc(Cc3ccccc3)o2)cc1,9.9%,20.6µM*,10.7µM*,u,x,3.55µM*
COc1cc(/C=C2/SC(=S)N(CC3CCCO3)C2=O)ccc1O (centres undefined),u,16.0%,10.7µM*,-2.7%,4.3%,-0.7%
OCC1CCCN(C(=S)Nc2ccc(Oc3ccccc3)cc2)C1 (centres undefined),11.0%,16.7%,13.5µM*,1.78µM*,x,u
Cc1ccc(NC(=O)Cn2c(=O)n(Cc3ccc4c(c3)OCO4)c(=O)c3ccc(C(=O)NC4CCCCC4)cc32)c(C)c1,x,x,-0.9%,x,9.3%,x
CCCCc1ccc(-c2nc(NC(=O)C3C4CCC(O4)C3C(=O)O)sc2C)cc1 (centres undefined),u,16.4µM*,21.3µM*,12.3%,-13.0%,15.8%
COc1ccc(-c2cc(C(=O)N3CCCC3)c3ccccc3n2)cc1OC,-6.3%,-6.5%,u,0.0%,x,3.8%
CCN(CC)C(=O)c1sc2c(c1C)c(=O)n(-c1ccccc1)c(=O)n2Cc1c(C)cc(C)cc1C,x,x,3.3%,x,x,x
Cc1cn2c(=O)c(S(=O)(=O)NCc3ccc(F)cc3)c(C)nc2s1,x,x,6.0%,x,x,x
CN(C)c1ccc(/C=C/C(=O)c2ccccc2)cc1[N+](=O)[O-],u,-0.1%,1.2µM*,2.51µM*,-108.2%,3.55µM*
COc1ccc(Cc2nnc(-c3ccccc3)o2)cc1,6.4%,x,u,u,-13.0%,16.6%
COC(=O)[C@@H]1C[C@@]2(O)[C@@H](O)[C@@H](O)[C@@H](O)C[C@H]2N1CC1CC1,x,x,x,x,15.5%,x
COc1ccc(N/C=C(/C(C)=O)c2ccccc2)cc1,-8.4%,u,0.3%,-8.9%,-15.6%,-0.3%
O=C(Nc1nccs1)c1ccc(COc2ccccc2)o1,u,u,u,4.47µM*,x,2.51µM*
c1ccc(CSCc2cn3ccccc3n2)cc1,0.5%,u,16.9µM*,1.12µM*,15.8µM*,2.82µM*
Cc1ccc2nc(Nc3nc(-c4ccccc4)cc(=O)[nH]3)nc(C)c2c1,-5.9%,u,-11.0%,-4.4%,-21.0%,-2.4%
C/C(=N\Nc1nc2ccccc2s1)c1ccc(Br)s1,6.5%,-7.6%,15.1µM*,14.6%,x,26.3%
SMILES,p53 reactivator,ELG1 genotoxic,FLuc modulator,Rab9 promoter act,SMN2 splice enh,NPC1 promoter act
CN(C)CCCNc1oc(-c2ccc(Cl)cc2)nc1C#N,12.0%,1.4%,-10.8%,-3.8%,8.6%,3.0%
C[n+]1cccc(/C=C\c2ccc3cccc(O)c3n2)c1,x,x,x,x,-8.8%[9.22 µM],x
Cc1occc1C(=O)N1CCCC(N2CCN(c3cccc(Cl)c3)CC2)C1 (centres undefined),-2.1%,-12.9%,0.1%,-0.9%,x,2.4%
O=Cc1cn(-c2ccccc2)nc1-c1ccc2c(c1)OCCO2,u,9.5%,4.78µM*,16.5%,12.6µM*,11.1%
CSc1ccc(CN(C)C(=O)c2cc3ccccc3o2)cc1,12.5%,7.6%,16.9µM*,-0.9%,x,21.6%
O=C(CC(=O)c1cccc([N+](=O)[O-])c1)Nc1ccccc1Cl,-1.5%,3.4%,23.9µM*,11.9%,-11.7%,16.4%
Cc1ccnc(NC(=O)c2cc3cc(F)ccc3s2)c1,u,u,2.69µM*,1.41µM*,x,2.24µM*
Cc1cc(C2=NNC(=Nc3ccccc3)SC2)c(C)n1C,-3.1%,u,10.7µM*,1.41µM*,u,3.16µM*
COc1cccc(C(=O)NC2CCCN(C3Cc4ccccc4C3)C2)c1OC (centres undefined),-12.3%,-2.3%,2.1%,-7.6%,x,0.3%
N/C(=N\OC(=O)c1cccc(Br)c1)c1ccc([N+](=O)[O-])cc1,0.8%,2.1%,u,0.1%,x,-1.2%
CC(C)C[C@H]1CN=C(Nc2ccccc2)N1CC1CCCCCC1,1.9%,-6.6%,-1.2%,0.6%,x,0.1%
COc1ccc(NC(=O)c2cccc(NC(=O)c3ccccc3)c2)c(OC)c1,-8.1%,-2.5%,19µM*,2.0%,x,-9.2%
COc1cc2oc3ccccc3c(=O)c2cc1OC,10.5%,u,u,5.3%,x,u
CC(=O)N(C)c1ccc(NC(=S)Nc2ccccc2)cc1,15.6%,14.5%,-3.2%,-1.9%,1.0%,8.0%
Cc1cc(C(=O)Nc2ccc(Cl)cc2)c(C)n1-c1ccccc1,-9.2%,u,0.0478µM*,-28.1%,x,-24.4%
CN(C)c1ccc(/C=C2\CCC/C(=C\c3ccccc3)C2=O)cc1,u,u,12µM*,23.5%,17.8%,27.8%
Cc1cccc2sc(NS(=O)(=O)c3ccccc3)nc12,-8.6%,-4.9%,2.0%,3.9%,x,-1.9%
COc1ccc(CCN2CC(C(=O)N3CCCCCC3)CCC2=O)cc1 (centres undefined),-0.7%,-3.0%,2.1%,-1.9%,x,2.3%
CCc1cnc2c(c1SCC(=O)Nc1ccc(C(=O)OC)cc1)c(=O)n(C)c(=O)n2C,x,x,-0.4%,x,x,x
Cc1ccccc1OCC(=O)N/N=C1\CCOc2c(C)cccc21,1.5%,6.2%,2.9%,u,11.5%,27.5%
COc1ccc(CNc2nccs2)cc1OC,x,0.5%,10.4%,-3.9%,x,0.4%
Cc1cc(=O)oc2cc(OCC3CC(c4ccc(Cl)cc4)=NO3)ccc12 (centres undefined),2.9%,3.9%,u,-7.0%,5.4%,-1.6%
